High-throughput results deposited in PubChem BioAssay by several laboratories.
CYP2C19 inh: inhibitors of human CYP2C19. actives 21% (n = 96,000). P33261. CYP2C19 Supersomes, luciferin-H EGE luminescence, 30 min. inhibition, % at 5 µM;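 active = CYP2C19 inhibition above a set limit at 5 µM in the primary screen, cut at about 50% in these data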
Target sequence (P33261 whole entry, looked up): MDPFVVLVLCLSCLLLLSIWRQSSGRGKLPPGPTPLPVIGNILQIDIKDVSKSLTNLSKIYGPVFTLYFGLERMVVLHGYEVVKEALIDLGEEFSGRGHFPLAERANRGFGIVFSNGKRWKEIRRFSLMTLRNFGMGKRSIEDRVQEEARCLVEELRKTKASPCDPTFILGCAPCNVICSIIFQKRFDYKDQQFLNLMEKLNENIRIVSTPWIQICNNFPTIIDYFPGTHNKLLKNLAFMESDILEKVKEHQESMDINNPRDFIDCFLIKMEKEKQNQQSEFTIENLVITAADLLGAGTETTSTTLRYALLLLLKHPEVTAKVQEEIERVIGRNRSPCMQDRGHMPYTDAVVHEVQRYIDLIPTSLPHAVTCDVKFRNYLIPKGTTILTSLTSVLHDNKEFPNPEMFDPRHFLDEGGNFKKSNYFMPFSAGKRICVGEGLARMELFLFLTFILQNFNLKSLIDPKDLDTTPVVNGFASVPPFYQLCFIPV
PostGolgi ctrl: growth of the yeast control strain, post-Golgi counter-screen; actives 5% (n = 98,000); efflux-deficient yeast background strain, growth absorbance A615, 16 h; AID 738; inhibition, % at 10 µM
PostGolgi yeast: growth inhibition of a yeast mutant, post-Golgi transport screen. AID 739. actives 0.9% (n = 98,000). inhibition, % at 10 µM. post-Golgi transport phenotypic cell assay;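 also: yeast cells grown in 1536-well plates; yeast grown about 18 h at 30C before absorbance read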
CYP2C9 inh: human CYP2C9 inhibition | AID 777 | CYP2C9 Supersomes, luciferin-H conversion, luminescence | actives 20% (n = 96,000) | inhibition, % at 5 µM;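 active = blocking of liver enzyme CYP2C9 beyond about 50% at 5 µM, limit read from the data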
CYP2C9 activ: increases human cytochrome P450 2C9 activity. AID 1024. activation factor at 5 µM. recombinant CYP2C9, luciferin-H conversion, luminescence; hits give high values; factor 1 = untreated enzyme, 0 = blocked. P11712. actives 1.4% (n = 96,000);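 active = activation factor of 2 or more for CYP2C9 at a 5 µM dose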
CYP2C19 act: cytochrome P450 2C19 (human) activation | P33261 | recombinant CYP2C19, luciferin-H EGE luminescence; hits give high values; 0 = fully inhibited enzyme, 1 = untreated enzyme | activation factor at 5 µM | 96,000 tested, under 10 active | AID 1025;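 active = activation factor of at least 2 at 5 µM in the primary screen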
Large screens that a line does not name were inactive; ! = not confirmed by another sample. An excerpt weighted towards active compounds, which were near 32% of everything screened. Rule as the data show it, unless noted: active = inhibition above about 30%; inactive = the rest.

COc1c(Cl)cc(C(=O)Nc2ccccc2-c2ccccc2)cc1Cl	none
C=C(C)C1CC=C(C)/C(=N/NC(=O)c2ccc(NC(=O)c3cccc(C)c3)cc2)C1 (stereo not drawn)	CYP2C19 inh 59, CYP2C9 inh 62
COc1ccccc1NC(=O)Cn1nc(-c2ccc(Cl)cc2)c2ccccc2c1=O	CYP2C9 inh 70
Cc1c(NS(=O)(=O)c2ccccc2)c(=O)n(-c2ccccc2)n1C	CYP2C19 inh 53
Cc1nc(N)c(C#N)c(-c2cccnc2)c1C	CYP2C9 activ 2
CCN(Cc1cc2cccc(C)c2[nH]c1=O)C(=O)c1ccccc1OC	none (no result: PostGolgi ctrl, PostGolgi yeast)
O=C(CC(c1ccco1)C1CCCCC1=O)c1ccccc1 (stereo not drawn)	CYP2C19 inh 61.5, CYP2C9 inh 74.3
Cc1ccc(C(=O)N2CCOCC2)cc1Cl	none
Cc1c(C(=O)O)oc2ccc(S(=O)(=O)NCc3ccccc3)cc12	none
CC(C)c1ccc(Oc2cccc(C(=O)/C(C#N)=C/N(C)C)c2)cc1	CYP2C19 inh 97.6, CYP2C9 inh 85.2
CCOC(=O)c1sc(N)c(C#N)c1CSc1nnc(C2CC2)n1N	CYP2C19 inh 88, CYP2C9 inh 74
O=C(O)Cn1ccnc1	none
CCS(=O)(=O)Nc1ccc(Cc2ccncc2)cc1	CYP2C19 inh 93, CYP2C9 inh 95
CC(=O)COc1ccc2c3c(c(=O)oc2c1)CCCC3	CYP2C19 inh 64.3
CCCOc1cccc(C2/C(=C(/O)c3ccncc3)C(=O)C(=O)N2CCCN(C)C)c1 (stereo not drawn)	none (no result: PostGolgi ctrl, PostGolgi yeast)
O=C(O)c1ccc2c(c1)C(=O)N(C(Cc1ccccc1)C(=O)O)C2=O (stereo not drawn)	none
CCOC(=O)Cn1nnnc1CN(CCc1ccccc1)Cc1cc2cc(CC)ccc2[nH]c1=O	CYP2C9 inh 72
COc1ccc(C2=C(CN(C)C)C(c3ccccc3)c3ccccc3O2)cc1 (stereo not drawn)	CYP2C19 inh 68!, CYP2C9 inh 77!
Cc1c(NC(=O)c2ccccc2NS(=O)(=O)c2ccc(F)cc2)c(=O)n(-c2ccccc2)n1C	CYP2C9 inh 52
O=C(CSc1nnc(-c2ccco2)n1Cc1ccco1)NCc1ccccc1	CYP2C19 inh 66, CYP2C9 inh 85
C=CCOc1c(CNc2nccs2)cccc1OCC	CYP2C19 inh 98, PostGolgi yeast 33, CYP2C9 inh 72
CCOC(=O)C1CCCN(Cc2c(Cl)cccc2Cl)C1 (stereo not drawn)	none
Cc1nnc(NC(=O)Cc2cccs2)s1	none
COc1ccc(-c2nn(-c3ccccc3)cc2C(=O)Nc2nccs2)cc1	CYP2C9 inh 52
Cc1ccc(S(=O)(=O)Nc2ccc(S(=O)(=O)Nc3ncccn3)cc2)cc1	none
CNC(=O)CN(Cc1ccccc1)S(=O)(=O)c1ccccc1	CYP2C19 inh 59
Cc1ccc(NC(=O)c2ccc(CSc3nnc(C)s3)cc2)c(C)c1	none
COc1ccc(C(=O)Nc2ccc(Cl)cc2C(=O)NCCO)cc1	none
CCN(CC)CC(=O)N1N=C(c2cccs2)CC1c1ccco1 (stereo not drawn)	none
COc1cc(-c2ccc(NC(=O)c3ccc(C)cc3)c(OC)c2)ccc1NC(=O)c1ccc(C)cc1	none
Cc1cc(-c2nn3c(-c4ccccc4)nnc3s2)c2ccccc2n1	CYP2C19 inh 79
COc1cc(S(=O)(=O)N2CCN(Cc3ccccc3)CC2)ccc1Br	none
CCc1ccc2[nH]c(O)c(N=Nc3nc(-c4ccccc4)cs3)c2c1	none
O=C(Nc1cc(C(F)(F)F)ccc1N1CCCC1)c1cccnc1	none
COc1cc(-c2nnc(COC(=O)c3cc(C)nc4ccc(C)cc34)o2)cc(OC)c1OC	CYP2C19 inh 90, CYP2C9 inh 88
c1ccc(SCc2nc3ccccc3[nH]2)cc1	CYP2C19 inh 90.3
COc1cccc(CNC(=O)Cn2nc(-c3ccc(Cl)cc3)ccc2=O)c1	CYP2C19 inh 54.9, CYP2C9 inh 76.7
COc1ccc(S(=O)(=O)Cc2ccc(C(=O)N3CCN(c4cccc(C)c4C)CC3)o2)cc1	CYP2C19 inh 56, PostGolgi ctrl 35, CYP2C9 inh 76
